Data on 88 compounds can be found in PubChem BioAssay AID1259415 (National Center for Advancing Translational Sciences (NCATS), 2018).

The whole screen tested about 410,000 compounds, of which about 18,000 (4.4%) were called active. Not shown: some 7% with an inconclusive outcome. No stated cut-off is given here; in the data, active means activity change below about -60%; inconclusive means no clear call, values can overlap the other calls; inactive means above about -39%. For the sample, actives were picked, then their nearest neighbours and some compounds at random.
On the % scale 0 is the no-effect control and ±100 the full control effect.

The test is described as follows: qHTS Assay for inhibitors of the human cytomegalovirus (HCMV). The following applies: HFF cells, HCMV-luciferase reporter, 72 h; at 57.5 µM; hits give low values. The gist of the method: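 Two-dose cell screen: HFF monolayers treated with compounds and infected with luciferase-expressing HCMV at 1 PFU/cell, 72 h at 37C, then lysed for luciferase measurement.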
A general note: In qHTS, concentration-response curves come from the screen itself.
Consider `Cc1cc(OC(C)C(=O)Nc2sc3c(c2C(N)=O)CCCC3)ccc1Cl` (stereo not drawn), for which the activity change, negative = inhibition is -5.13% (inactive).

Consider `O=C(CCS(=O)(=O)c1cc(Br)cc2c1N(C(=O)C1CC1)CC2)Nc1ccc(C(F)(F)F)cc1`, for which the activity change, negative = inhibition was 1.29% (inactive).

For the compound `CCCN1CCN(CCCNC(=O)Cn2nc(CC)n3c(cc4occc43)c2=O)CC1`, the activity change, negative = inhibition is 35.8% (inactive).

In the case of `COc1ccc(S(=O)(=O)N2CCOCC2)cc1NC(=O)CSc1cc(C)ccc1C`, the activity change, negative = inhibition was -10.1% (inactive).

For `O=C(NCCCN1CCCCC1)C1CC(=O)N(CCc2ccccc2)C1` (stereo not drawn), the activity change, negative = inhibition is 0.846% (inactive).

For the compound `CC(=O)Nc1ccc(S(=O)(=O)N(C)CC(=O)NCCC2=CCCCC2)cc1`, the activity change, negative = inhibition was -7.2% (inactive).

As to `Cc1nc(N2CCOCC2)c2c(C(=O)NCc3cccc(Cl)c3)c(C)oc2n1`, the activity change, negative = inhibition was -10.3% (inactive).

In the case of `Cc1cccc(OP(=O)(Oc2cccc(C)c2)OC(c2ccccc2)C(F)(F)F)c1` (stereo not drawn), the activity change, negative = inhibition is 19.6% (inactive).

Consider `O=C(NC(Cc1ccccc1)C(=O)O)/C(=C\c1ccccc1)NC(=O)c1ccco1` (stereo not drawn), for which the activity change, negative = inhibition was 54.3% (inactive).

Take `COc1cc(OC)cc(-c2nc3nc(C)c(CCC(=O)Nc4ccc(C)cc4)c(C)n3n2)c1`: the activity change, negative = inhibition is 22.9% (inactive).

With `O=c1c2ccccc2nc(-c2ccccc2)n1-c1ccccn1`, the activity change, negative = inhibition was -62.3% (active).

As to `CCCc1cc(=O)[nH]c(SCC(=O)N2C(C)CCCC2C)n1` (stereo not drawn), the activity change, negative = inhibition is 24.9% (inactive).

With `Cc1cc(C)c(NC(=O)CCc2c(C)nc3c(c(C)nn3C(C)(C)C)c2C)c(C)c1`, the activity change, negative = inhibition is 3.32% (inactive).

Consider `COc1ccc(C2Sc3ccccc3NC3=C2C(=O)c2ccccc23)c(OC)c1OC` (stereo not drawn), for which the activity change, negative = inhibition is -74.4% (active).

As to `Cc1noc(/C=C/c2ccco2)c1S(=O)(=O)N1CCC(C(=O)N2CCc3ccccc32)CC1`, the activity change, negative = inhibition was 47.1% (inactive).

`COc1ccccc1NC(=O)c1oc2ccccc2c1NC(=O)C(C)C`: the activity change, negative = inhibition is 0.436% (inactive).

Consider `Cc1cccc(-c2nnc(SCC(=O)N3CCCc4ccccc43)o2)c1`, for which the activity change, negative = inhibition was -13.3% (inactive).

Consider `COc1ccc(OC)c(-c2noc(N3CCN(c4cc(Cl)ccc4C)CC3)n2)c1`, for which the activity change, negative = inhibition was -0.0922% (inactive).

`COc1ccc(N(C)C(=O)C2CCN(S(=O)(=O)c3cc(Br)cc4c3N(C(C)=O)CC4)CC2)cc1`: the activity change, negative = inhibition is 8.13% (inactive).

As to `O=C(NCc1ccc2c(c1)CCN2C(=O)c1ccccc1)c1ccccc1`, the activity change, negative = inhibition is 13.7% (inactive).

As to `CCC1Oc2ccc(Cl)cc2N(CC(=O)O)C1=O` (stereo not drawn), the activity change, negative = inhibition is -13.4% (inactive).

Take `CCCCCCCC(=O)NC(Nc1ccccc1OC)C(Cl)(Cl)Cl` (stereo not drawn): the activity change, negative = inhibition is -23.2% (inactive).

As for `Cc1cccc(OCC(=O)N(Cc2ccc(C(C)C)cc2)Cc2ccco2)c1C`, the activity change, negative = inhibition was -2.95% (inactive).

Take `CCn1c(CSc2nc(C)cc(C)n2)nnc1SCC(N)=O`: the activity change, negative = inhibition is -18.8% (inactive).

Take `O=C1COCc2cc(-c3cccc(F)c3)ccc2N1CCN1CCOCC1`: the activity change, negative = inhibition was -29.7% (inactive).

In the case of `CCOC(=O)c1cnc2c(C)cc(C)cc2c1Nc1ccc(N2CCOCC2)cc1`, the activity change, negative = inhibition is 6.54% (inactive).

As to `COC(=O)c1sc2ncccc2c1-n1c(C)ccc1C`, the activity change, negative = inhibition is -10.3% (inactive).

For `COc1ccc(CNC(=O)CSc2nc3ccccc3nc2Cc2ccccc2)cc1`, the activity change, negative = inhibition was -15% (inactive).

As for `CCn1c(=O)c(=O)n(CC)c2cc(N3CCCCC3)c(NC(=O)c3ccc(Cl)cc3)cc21`, the activity change, negative = inhibition is -11.3% (inactive).

For `O=C(NC1CCCCC1)C1CC(=O)N(CCc2ccccc2)C1` (stereo not drawn), the activity change, negative = inhibition was -109% (active).

In the case of `COCCNS(=O)(=O)c1cc(-c2nn3c(C)nnc3c3ccccc23)ccc1C`, the activity change, negative = inhibition is 6.92% (inactive).

In the case of `CC(OC(=O)c1c(F)cccc1F)C(=O)NCCC1=CCCCC1` (stereo not drawn), the activity change, negative = inhibition is 20.1% (inactive).

On to `Cc1cccc(NC(=S)NCc2ccc3[nH]c4c(c3c2)CCCC4)c1`, for which the activity change, negative = inhibition was -72.9% (active).

As to `CCOC(=O)c1c(NC(=O)/C(C#N)=C/c2ccccc2)sc2c1CCC2`, the activity change, negative = inhibition is 2.23% (inactive).

Consider `C[C@H]1CN([C@@H](C)CO)C(=O)CCCn2nncc2CO[C@@H]1CN(C)C(=O)Nc1ccc(N2CCN(C)CC2)cc1`, for which the activity change, negative = inhibition is -20.2% (inactive).

With `CCC(C)CN1CCC(CO)(Cc2ccccc2Cl)CC1` (stereo not drawn), the activity change, negative = inhibition is -7.29% (inactive).

On to `COc1ccc(NC(=O)CN2CCCN(Cc3ccccc3)S2(=O)=O)cc1`, for which the activity change, negative = inhibition was 0% (inactive).

As to `Cc1ccccc1CNC(=O)CCCn1nc(C)c2sc3ccccc3c2c1=O`, the activity change, negative = inhibition was 14.7% (inactive).

For the compound `C=CCSc1nc(N)cc(=O)[nH]1`, the activity change, negative = inhibition was -24.3% (inactive).

Regarding `O=C(Nc1cccc(Cl)c1)C1CCCN(c2cnccn2)C1` (stereo not drawn), the activity change, negative = inhibition is -9.65% (inactive).

Consider `Cc1cc(C(=O)CCl)c(C)n1CC1COc2ccccc2O1` (stereo not drawn), for which the activity change, negative = inhibition is -96.1% (active).

Regarding `COc1cc(OC)cc(C(=O)Nc2ccc3nc(Nc4cccc(C(F)(F)F)c4)cc(C)c3c2)c1`, the activity change, negative = inhibition is -92.6% (active).

`O=C(Nc1cccn(Cc2ccccc2Cl)c1=O)NC1CCCCC1`: the activity change, negative = inhibition was -37.7% (inactive).

Take `CCCc1cc(=O)[nH]c(SCC(=O)c2c(N)n(CC(C)C)c(=O)n(C)c2=O)n1`: the activity change, negative = inhibition is -60.6% (active).

For the compound `COc1ccc(Nc2ncc3c(n2)CCN(C(=O)OC(C)(C)C)C3)cc1`, the activity change, negative = inhibition was 12.2% (inactive).

Regarding `Cc1ccc(C(=O)CC2(O)C(=O)N(CCc3ccccc3)c3ccc(Br)cc32)cc1` (stereo not drawn), the activity change, negative = inhibition is -97.7% (active).

As to `CC(C)C(c1nnnn1Cc1ccccc1)N1CCC(C(N)=O)CC1` (stereo not drawn), the activity change, negative = inhibition is 55.3% (inactive).

Take `COc1ccccc1-c1cc(C(F)(F)F)nc(S(=O)(=O)CCCC(=O)Nc2ccc(F)cc2F)n1`: the activity change, negative = inhibition was -93% (active).

Consider `CCN(CC)P(=O)(Oc1cccc(C)c1)N(CC)CC`, for which the activity change, negative = inhibition is -101% (active).

Turning to `Cc1cccc(N2CCN(C(=O)CCSCc3ccccc3F)CC2)c1C`, the activity change, negative = inhibition is 11.2% (inactive).

For `N#Cc1cccc(NC(=O)CN2CCCCCC2)c1`, the activity change, negative = inhibition is -11.3% (inactive).

With `Cc1ccc2c(c1)-c1c(cnn1CC(=O)Nc1ccccc1C#N)CO2`, the activity change, negative = inhibition is -27.6% (inactive).

For the compound `COc1ccc(OC)c(-n2nnc3c(sc4nc(C)c(Br)c(C)c43)c2=O)c1`, the activity change, negative = inhibition was -8.62% (inactive).

Consider `Cc1n[nH]c(=O)nc1N/N=C/c1cccs1`, for which the activity change, negative = inhibition is 11.4% (inactive).

For `CCc1c(C)nc2c(OC)cccc2c1Cl`, the activity change, negative = inhibition was -75.4% (active).

For `COc1ccc(N2CCN(Cc3nc4c(c(=O)[nH]c(=O)n4C)n3Cc3ccc(Cl)cc3)CC2)cc1`, the activity change, negative = inhibition is -12.8% (inactive).

On to `O=C1CCC[C@H]2[C@@H](Cc3ccccc3)[C@@H](NS(=O)(=O)c3ccc([N+](=O)[O-])cc3[N+](=O)[O-])CC[C@]23CCCN13`, for which the activity change, negative = inhibition was -34.8% (inactive).

With `CCc1ccc(C(=O)CC2(O)C(=O)N(CCc3ccccc3)c3ccc(Br)cc32)cc1` (stereo not drawn), the activity change, negative = inhibition was -104% (active).

In the case of `CCCc1cc(=O)n2[nH]c(C)c(-c3ccc(Cl)cc3)c2n1`, the activity change, negative = inhibition is 4.01% (inactive).

Take `Cc1ccc(Cl)cc1N1CCN(C(=O)c2cn(C)c3ccc(S(=O)(=O)N(C)C4CCCCC4)cc3c2=O)CC1`: the activity change, negative = inhibition is 19.9% (inactive).

With `CC(C)C(=O)Nc1nc2c(s1)CC(C(C)(C)C)CC2` (stereo not drawn), the activity change, negative = inhibition was 36.6% (inactive).

On to `COC(=O)/C(=C\Nc1ccccc1)NC(=O)c1ccc(Cl)cc1Cl`, for which the activity change, negative = inhibition was -5.36% (inactive).

In the case of `O=C(Nc1ccc(Cl)cc1)c1csc([C@@H]2O[C@H](CO)[C@H](O)[C@H](O)[C@H]2O)n1`, the activity change, negative = inhibition was 16.2% (inactive).

Turning to `N#C[C@]1(S(=O)(=O)c2ccccc2)C[C@@H]2ON=C(c3cccc(Br)c3)[C@@H]2C1`, the activity change, negative = inhibition was -79.5% (active).

Consider `CC(C)(C)c1cc(C(=O)NN)n(Cc2ccc(Cl)cc2Cl)n1`, for which the activity change, negative = inhibition was -79.4% (active).

With `CN(C)S(=O)(=O)c1ccc(C(=O)N(Cc2cccnc2)c2nc3c(F)cc(F)cc3s2)cc1`, the activity change, negative = inhibition is 0% (inactive).

`COc1c(Cl)cc(Cl)cc1C(=O)Nc1cccc2cccnc12`: the activity change, negative = inhibition was 33.4% (inactive).

Turning to `Cc1c(CN2CCC(CO)(CCOc3ccccc3)CC2)[nH]c2ccc(Cl)cc12`, the activity change, negative = inhibition was -92.5% (active).

As to `O=C(NCc1ccccc1)c1ccc2c(c1)nc1n2CCCCC1`, the activity change, negative = inhibition was 27.3% (inactive).

Consider `Cc1coc(C)c1C(=O)CC1(O)C(=O)N(C)c2ccc(Cl)cc21` (stereo not drawn), for which the activity change, negative = inhibition was 0% (inactive).

In the case of `CCOc1ccc(C(CC(=O)O)n2cnnn2)cc1OC` (stereo not drawn), the activity change, negative = inhibition was -29.4% (inactive).

`CC1CCCN1CCC(C(N)=O)(c1ccccc1)c1ccccc1` (stereo not drawn): the activity change, negative = inhibition was -15% (inactive).

In the case of `CC1CCN(C2=NC(=O)/C(=C/c3cn[nH]c3-c3ccccc3)S2)CC1`, the activity change, negative = inhibition was -1.68% (inactive).

Turning to `O=C1N=C(N2CCOCC2)S/C1=C\C=C/c1ccccc1`, the activity change, negative = inhibition was -102% (active).

On to `O=C1N=C(N2CCOCC2)CS1`, for which the activity change, negative = inhibition was -12.8% (inactive).

On to `COc1ccc(C2CC(=O)N(Cc3ccccc3C)c3c2c(C)nn3-c2nc(C)cc(C)n2)c(OC)c1` (stereo not drawn), for which the activity change, negative = inhibition was -22.9% (inactive).

As to `O=C(COc1ccc(Cl)cc1)Nc1ccc(-c2nc3cc(Cl)ccc3o2)c(O)c1`, the activity change, negative = inhibition is 71.6% (inactive).

`O=C(Cn1cnc2ccccc2c1=O)Nc1cccc(S(=O)(=O)N2CCCCC2)c1`: the activity change, negative = inhibition is 0% (inactive).

As for `CCC(C)c1ccccc1NC(=O)CN(C)CC(=O)Nc1ccccc1SC` (stereo not drawn), the activity change, negative = inhibition is -37.9% (inactive).

Turning to `CSc1ccccc1NC(=O)CN(C)CC(=O)Nc1ccc(Cl)cc1[N+](=O)[O-]`, the activity change, negative = inhibition is -26.6% (inactive).

Turning to `CSc1ccccc1NC(=O)CN(C)CC(=O)Nc1cccc(Br)c1`, the activity change, negative = inhibition was -99.6% (active).

Turning to `O=C(Cn1c(=O)n(Cc2cccs2)c(=O)c2cccnc21)Nc1ccc(F)cc1`, the activity change, negative = inhibition was -5.11% (inactive).

For the compound `CCCC(=O)Nc1ccc2oc(-c3ccc(O)c(Br)c3)nc2c1`, the activity change, negative = inhibition was 94.7% (inactive).

Consider `COc1ccc(CCNC(=O)c2cc(=O)c3c(C)cc(C)cc3o2)cc1OC`, for which the activity change, negative = inhibition is -6.54% (inactive).

With `COc1cccc(-n2cc(C(=O)NCc3cccc(Cl)c3)c3ccccc3c2=O)c1`, the activity change, negative = inhibition was -23.6% (inactive).

For the compound `CCN(CC)c1ccc(NS(=O)(=O)c2cc(-c3cc(C)no3)ccc2C)c(C)c1`, the activity change, negative = inhibition was 0% (inactive).

Consider `Cc1ccc2c(c1)N(S(=O)(=O)c1cc(-c3cc(C)no3)ccc1C)CCO2`, for which the activity change, negative = inhibition was -81.3% (active).

Consider `CCC1CN(S(=O)(=O)c2cc(-c3cc(C)no3)ccc2C)c2cc(C)ccc2O1` (stereo not drawn), for which the activity change, negative = inhibition is -36.6% (inactive).
